Tau fibril FP: blocks human tau fibril formation measured by polarization; AID 1468; K18 P301L tau heparin fibrillization, Alexa594 FP, 6 h; Potency, µM (doses to about 57.7 µM), for inactives: at the highest dose activity, negative = inhibition, actives largely listed as inhibitors; 280,000 compounds, 0.39% hits; P10636; further: potency means the concentration at half of the fitted maximal effect; nearly all actives have a fitted effect of over 55% in size
Target sequence (P10636 561-689 P618L limits assumed): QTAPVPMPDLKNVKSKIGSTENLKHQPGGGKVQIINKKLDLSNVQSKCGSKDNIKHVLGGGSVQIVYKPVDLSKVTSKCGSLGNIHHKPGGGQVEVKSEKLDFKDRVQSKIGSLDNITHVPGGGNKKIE
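FP of Alexa 594-tau after heparin (20 uM) induction. Substrate: human K18 P301L, 15 uM unlabeled, 0.24 uM labeled. Buffer 100 mM sodium acetate pH 7. 6 hr, 37 C.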
Sfp inh: blocks B. subtilis Sfp PPTase activity; Q9F4F7; Biochemical Sfp PPTase activity, qHTS; 310,000 compounds, 3.5% hits; Potency, µM, for inactives: largest response in the series, negative = inhibition, most hits filed as inhibitors;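 further: the enzyme is Sfp with the accession as filed and its product quenches rhodamine fluorescence; potency means the concentration at half of the fitted maximal effect; 0% = enzyme reaction without inhibitor and -100% = no enzyme wells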
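After 15 min at room temperature with compound, 15 nM Sfp received 5 uM rhodamine-CoA plus 12.5 uM BHQ-2-ybbR (50 mM Hepes pH 7.6, 10 mM MgCl2). Rate came from the fluorescence difference over 30 min, ex 525/em 598 nm.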
G9a inh: G9a (human) methyltransferase inhibition; Q96KQ7; G9a H3K9 monomethylation, AlphaScreen, 2 h; Potency, µM (doses to about 102 µM), for the others: top-dose activity, negative = inhibition, most hits filed as inhibitors; 350,000 compounds, 8.8% hits; further: potency means the concentration at half of the fitted maximal effect; nearly all actives have a fitted effect of over 75% in size
Target sequence (Q96KQ7 913-1193 limits assumed): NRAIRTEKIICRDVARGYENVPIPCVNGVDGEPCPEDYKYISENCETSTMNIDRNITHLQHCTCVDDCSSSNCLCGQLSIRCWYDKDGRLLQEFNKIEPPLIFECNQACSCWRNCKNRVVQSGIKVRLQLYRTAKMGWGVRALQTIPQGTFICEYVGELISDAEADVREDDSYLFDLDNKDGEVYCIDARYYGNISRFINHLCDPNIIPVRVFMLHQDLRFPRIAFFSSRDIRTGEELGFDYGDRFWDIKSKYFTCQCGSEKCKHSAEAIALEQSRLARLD
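G9a (20 nM) was preincubated 15 min with compound, then reacted 2 h at room temperature with 500 nM biotin-H3K9 peptide and 20 µM SAM. Monomethyl-H3K9 detected by AlphaScreen using anti-H3K9me1 antibody.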
Tau fluor cs: counter-screen for tau fibril formation inhibitors; tau K18 P301L Alexa594 fluorescence, heparin fibrillization; Potency, µM (highest dose often 57.7 µM), for inactives: top-dose activity change, negative = decrease; AID 1463; 280,000 compounds, 0.93% hits; further: potency means the concentration at half of the fitted maximal effect; nearly all actives have a fitted effect of over 55% in size
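Human K18 P301L tau (15 uM unlabeled plus 0.24 uM Alexa 594-labeled, final) in 100 mM sodium acetate pH 7 was mixed with compound and 20 uM heparin and incubated 6 hr at 37 C.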
FBPA coupling cs: inhibits coupling enzyme system, counter-screen for aldolase hits. AID 2472. coupling enzyme system counterscreen, AmpLite Red fluorescence. 290,000 compounds, 0.67% hits. activity change, negative = inhibition, % at 58.2 µM, hits read low; in the data active means activity change below about -30%
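Compounds tested against the coupling enzymes alone at 57.5 uM final; readout was AmpLite Red fluorescence (525/598 nm) after 20 min at RT.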
Tau ThT inhib: inhibitors of human tau fibril formation, thioflavin T binding | Potency, µM (series often up to 57.4 µM), without a hit: top-dose activity, negative = inhibition, most hits filed as inhibitors | 270,000 compounds, 2.1% hits | recombinant tau K18 P301L, heparin-induced fibrillization, ThT fluorescence | P10636; further: potency means the concentration at half of the fitted maximal effect; nearly all actives have a fitted effect of over 55% in size
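ThT emission at 510 nm, taken 1 hr after adding 30 uM dye, quantifies aggregates formed when 20 uM heparin acts on human tau K18 P301L for 6 hr at 37 C.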
An asterisk follows results filed as active; ? = inconclusive; / = no result given; ! = not active in a repeat; [ ] = remark or other dose. Sampled rows, rich in hits. Any-hit rate of the full collection: about 11%. Unless noted, the call rests on the fitted dose curve; in most records, active means well fitted curve in the direction sought with a large enough effect; inconclusive means small, poorly fitted or top-dose-only effect, or another doubt; inactive means no such curve, though single readings can be large; an effect the other way counts as inactive or inconclusive. Unless noted, on the % scale 0 is the no-effect control and ±100 the full control effect.

SMILES	Tau fibril FP	Sfp inh	G9a inh	Tau fluor cs	FBPA coupling cs	Tau ThT inhib
CC1=C(c2ccc(C)c(C)c2)S(=O)(=O)N=C1N1CCC(C(=O)NCc2ccc(N(C)C)cc2)CC1	8.4%	/	3.7%[59 µM]	-11.5%	/	?
Cc1ccc(NNC(=O)c2cc(C)on2)c(C)c1	-4.1%	-12.0%	11.2µM*	-4.3%	0.9	-5.6%
CCOc1cccc(-c2cc(-c3n[nH]c(=S)n3CC)c3ccccc3n2)c1	-6.6%	?	?	?	-1.9	-11.2%
Cc1cccc(OCCSc2nc3ccc(NC(=O)COc4ccccc4)cc3s2)c1	?	/	4.7%[59 µM]	-24.4%	/	?
O=C(NN1C(=O)/C(=C/c2cccs2)SC1=S)c1ccncc1	-9.1%	79.4µM*	44.7µM*	-22.8%	14.5	?
CCCCCC(=O)Nc1ccc(S(=O)(=O)Nc2nccc(C)n2)cc1	-1.8%	18.4%	?	-2.3%	3.8	-2.0%
CC(C)CN1CCN(Cc2cn(C)c3ccccc23)CC1CCO (stereo not given)	/	31.0%	-11.7%	/	-1.5	/
CCN(CC)CCN(C(=O)CN1C(=O)CCC1=O)c1nc2cc3c(cc2s1)OCO3	-7.7%	0.7%	?	-5.8%	-2.9	-5.4%
CC(=O)c1ccc(NC(=O)CNCc2cccs2)cc1	/	-24.8%	?	/	0.9	/
CCCn1c(O)c(C=Nc2ccccc2)sc1=S	12.1%	8.1%	-24.1%	?	-11.3	-16.5%
COc1cccc(NC(=S)N2CCC(N(C)CC3CCCO3)CC2)c1 (stereo not given)	-3.4%	?	16.7%[59 µM]	0.2%	-5.4	4.5%
CCCc1cc(-c2ccc(O)c(OCC)c2)c(C#N)c(N)n1	0.3%	3.3%	5.5%[12.7 µM]	-18.9%	-2.6	-16.3%
Cn1c(O)c(/C=C2\C=Nc3ccccc32)sc1=Nc1ccc(C(=O)O)cc1	9.1%	-1.7%	35.5µM*	-25.8%	10.8	/
Cc1ccc(-c2cc(-c3n[nH]c(=S)n3C)c3ccccc3n2)cc1	3.4%	?	2µM*	-18.7%	-0.6	-0.6%
CC(C)OP(=O)(OC(C)C)/C(C=O)=N\Nc1ccc([N+](=O)[O-])cc1	4.9%	12.8%	-40.9%	-11.1%	-0.1	15.8µM*
COc1cc(NC(=O)CN(c2ccc(C)cc2)S(=O)(=O)c2c(C)noc2C)cc(OC)c1	/	25.5%	-12.3%	/	-2.3	/
C=CCSc1n[nH]c2nc3c(c(=O)n12)C1(CCCC1)Cc1ccccc1-3	9.6%	20.6%	50.1µM*	-10.6%	3.9	-1.1%
CC1Cc2ccccc2N1C(=O)c1cnc2n(c1=O)CCS2 (stereo not given)	-0.5%	-3.5%	44.7µM*	-4.1%	1.0	-8.6%
CCOC(=O)Cn1c(=O)c2c(nc(N3CCOCC3)n2C)n(C)c1=O	-10.1%	7.7%	7.9%	-6.7%	0.0	-1.9%
O=C(Nc1ccc(-n2ccc(C(F)(F)F)n2)cc1)Nc1cccc(Cl)c1	3.55µM*	15.0%	51.0%	?	-0.7	13.3%
Cc1cccc(N2CCN(S(=O)(=O)c3c(C)[nH]c(=O)[nH]c3=O)CC2)c1C	2.7%	-12.2%	39.8µM*!	0.2%	11.3	2.1%
Cc1ccc(CSc2nc(-c3ccccc3C)nc3c2Cc2c(CO)cnc(C)c2O3)cc1	3.6%	/	4.6%[59 µM]	-2.0%	/	-0.9%
COc1ccc(C(=O)CSc2n[nH]c(C)n2)cc1[N+](=O)[O-]	-2.8%	79.4µM*	?	-2.1%	0.9	-4.9%
CC(=O)Oc1cc2oc(=O)cc(C)c2cc1OC(C)=O	-15.7%	79.4µM*	0.501µM*	-19.0%	0.7	?
O=C(CCCCl)NC(=S)Nc1ccc(N2CCOCC2)cc1	4.3%	?	/	-15.6%	1.6	-16.1%
SMILES	Tau fibril FP	Sfp inh	G9a inh	Tau fluor cs	FBPA coupling cs	Tau ThT inhib
O=C1C(=C2SCCCS2)CC/C1=C\c1ccc(F)cc1	-4.8%	25.0%	21.1%	-3.0%	-1.2	1.12µM*
Cc1nn(-c2ncc(C(F)(F)F)cc2Cl)c(=O)n1-c1c(F)cccc1F	-2.6%	16.3%	79.4µM*	-0.5%	3.1	-5.3%
C=CCn1c(O)c(C2=c3ccccc3=NC2=O)c2ccccc21	/	44.7µM*	6.31µM*	/	0.5	/
CCN(CC)S(=O)(=O)c1ccc(N2CCOCC2)c(NC(=O)c2ccc(C#N)cc2)c1	-1.1%	-9.9%	11.2µM*	-10.8%	-2.3	-8.5%
CCOC(=O)CSc1nc2cc(C(=O)N3CCC(C(N)=O)CC3)ccc2c(=O)n1-c1ccccc1	1.6%	14.1%	-31.6%[12.7 µM]	-4.5%	2.1	?
O=C(c1ccccc1)[C@@H]1[C@@H](C(=O)c2ccc(F)cc2)[C@@]2(C(=O)Nc3ccccc32)[C@H]2c3ccccc3C=CN12	-9.8%	-17.4%	12.6µM*	-20.3%	-30.9*	?
CCOC(=O)/C(=N\O)C1=NC(C)(C)Cc2ccccc21	5.0%	-1.2%	-10.6%[59 µM]	-6.2%	6.7	-4.6%
CN(C)S(=O)(=O)c1ccc(Cl)c(NC(=O)COC(=O)c2cc(-c3ccccc3)nc3ccccc23)c1	?	5.6%	6.0%[59 µM]	-19.7%	-0.2	15.9%
CC1NC(=O)NC1CCCCCC(=O)Nc1ccc(F)cc1 (stereo not given)	11.3%	8.9%	?	0.3%	0.7	4.6%
O=C(CSc1c2c(nc3cc(Cl)ccc13)CCCC2)N1CCN(c2ccccc2F)CC1	-9.4%	/	-2.9%[59 µM]	-26.1%	/	?
O=C1CC(Nc2ccccc2)C(=O)N1c1ccc(N2CCOCC2)cc1 (stereo not given)	4.3%	-4.9%	-4.9%[2.33 µM]	-3.5%	3.2	?
N=c1n(CCN2CCOCC2)c2ccccc2n1CC(=O)c1ccc(Cl)c(Cl)c1	1.1%	-6.2%	/	-1.1%	-30.9*	-11.6%
N#C/C(C(=O)N1CCOCC1)=c1/s/c(=C\c2ccccn2)c(=O)n1-c1ccccc1	0.1%	-1.5%	14.4%[59 µM]	-6.2%	-0.1	-7.6%
Cc1cccc(C2=NN(c3ccccc3)[C@H](CO)[C@H]2c2ccc(Cl)cc2)c1	?	27.3%	208.6%	11.2µM*[quencher]	-0.7	?
COc1ccc(C2=NN(C(=O)c3cccc([N+](=O)[O-])c3)C(c3cccc([N+](=O)[O-])c3)C2)cc1 (stereo not given)	5.9%	3.4%	?	-24.5%	-0.6	-6.5%
COc1cccc(CN2CCN(Cc3ccccc3C(F)(F)F)CC2)c1	/	56.2µM*	4.47µM*	/	-2.7	/
Cn1cccc1CC(=O)N/N=C/c1ccc(Cl)c([N+](=O)[O-])c1	-3.4%	-15.6%	50.1µM*	-25.2%	0.4	/
COC(=O)c1c(NC(=O)COc2ccc(Cl)cc2C)sc2c1CCCCC2	-1.8%	/	7.94µM*	-0.3%	/	-16.7%
CSc1cccc(CN(C)C(=O)C2CCC(=O)N(CCCN3CCCC3=O)C2)c1 (stereo not given)	/	4.4%	23.8%	/	/	/
COCC(C)NS(=O)(=O)c1ccc(NC(=O)c2ccccn2)cc1 (stereo not given)	3.6%	-7.1%	?	-2.2%	5.0	-7.0%
Cc1nc2ccccc2n1/C(=N\S(=O)(=O)c1ccccc1)c1ccccc1	-7.3%	18.0%	50.1µM*	-4.3%	0.9	3.1%

Screens deposited in PubChem BioAssay by National Center for Advancing Translational Sciences (NCATS).
